Screening data from PubChem BioAssay.
In the library only some 19% were active in any assay of this set; here they are far more common.
HT1080 IDH1KD tx – qHTS for induction of synthetic lethality in tumor cells producing 2HG: qHTS for the HT-1080-IDH1KD cell line | HT-1080 IDH1 knockdown viability, ATP luminescence, 48 h | Potency, µM (top dose mostly 46.1 µM), without a hit: at the highest dose activity, negative = toxicity, actives largely listed as cytotoxic | 360,000 tested, 2% active;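 further: potency means the concentration at half of the fitted maximal effect; 0% = DMSO wells and -100% = cell-free medium wells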
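HT-1080-IDH1KD cells (IDH1 knocked down), 750/well in RPMI with 5% FBS, treated with compound 48 h at 37 degrees C. Viability by CellTiter-Glo luminescence, normalised to DMSO and no-cell wells; concentration-response curves classed.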
uPA surface inh – qHTS for Inhibitors of Cell Surface uPA Generation; cell surface uPA generation assay, qHTS; Potency, µM (series often up to 38.3 µM), without a hit: at the top dose activity change, negative = inhibition, hits mostly inhibitors; 330,000 tested, 0.31% active; AID 540303, 2011; active means well fitted inhibition curve with a large enough effect; inconclusive means small, poorly fitted or top-dose-only effect; inactive means no such curve, though single readings can be large or run the other way; tested in mouse RAW 264.7 cells; further: potency means the concentration at half of the fitted maximal effect; nearly all actives have a fitted effect of over 55% in size
IL-1B inflam inh – qHTS for Inhibitors of Inflammasome Signaling: IL-1-beta AlphaLISA Primary Screen; THP-1 LPS/ATP IL-1B secretion, AlphaLISA, 16 h; hits give low values; activity change, % at 57.5 µM; 360,000 tested, 4.7% active; AID 743279, 2014; in the data active means activity change below about -50%; inconclusive means mostly about -30% to -49%
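Secreted IL-1B measured by AlphaLISA bead assay after 16 h compound exposure of THP-1 cells; compounds (final up to 57.5 uM) added 1 h before LPS (250 ng/mL) and ATP (1.25 mM) stimulation; lower signal means less secretion.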
DT40 TDP1 no CPT – qHTS for Inhibitors of human tyrosyl-DNA phosphodiesterase 1 (TDP1): qHTS in cells in absence of CPT. DT40 Tdp1-/- hTDP1 cells, no CPT, ATP luminescence, 48 h. 420,000 tested, 15% active. Potency, µM (doses to about 46.2 µM), for inactives: at the top dose activity change, negative = growth inhibition, hits mostly inhibitors; further: potency means the concentration at half of the fitted maximal effect; nearly all actives have a fitted effect of over 55% in size
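A cellular qHTS used chicken DT40 cells lacking endogenous Tdp1 but carrying stably transfected human TDP1. Compounds were applied without camptothecin, and cell growth kinetics were judged by ATP-dependent luminescence after ≥48 hr.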
DT40 TDP1 CPT – qHTS for Inhibitors of human tyrosyl-DNA phosphodiesterase 1 (TDP1): qHTS in cells in presence of CPT; chicken DT40 Tdp1-/-;hTDP1 cells + 20 nM CPT, ATP luminescence, 48 h; Potency, µM (series often up to 46.2 µM), for the others: at the top dose activity change, negative = growth inhibition, hits mostly inhibitors; 420,000 tested, 12% active; further: potency means the concentration at half of the fitted maximal effect; nearly all actives have a fitted effect of over 55% in size
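Cell growth measured by CellTiter-Glo luminescence after a minimum 48 h, 37 C compound exposure with 20 nM CPT in Tdp1-knockout DT40 cells stably expressing hTDP1, seeded 400/well; qHTS titration format.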
HT1080NT lethal – qHTS for induction of synthetic lethality in tumor cells producing 2HG: qHTS for the HT-1080-NT fibrosarcoma cell line | HT-1080-NT fibrosarcoma viability, CellTiter-Glo ATP luminescence, 48 h | Potency, µM (top dose mostly 46.1 µM), inactives show at the top dose activity, negative = less viability, most hits filed as cytotoxic | 360,000 tested, 1.6% active;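 further: NT is the 2HG producing partner of a matched IDH1 knockdown line; potency means the concentration at half of the fitted maximal effect; 0% = DMSO-treated cells and -100% = media-only wells without cells; nearly all actives have a fitted effect of over 55% in size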
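Compounds were tested in concentration-response format on HT-1080-NT cells for 48 hours at 37 degrees C. Cell viability came from CellTiter-Glo luminescence; curves were classified by r2, response magnitude and activity.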
An asterisk follows results filed as active; ? = inconclusive; · = not tested or not shown. Unless noted, the call rests on the fitted dose curve; in most records, active means well fitted curve in the direction sought with a large enough effect; inconclusive means small, poorly fitted or top-dose-only effect, or another doubt; inactive means no such curve, though single readings can be large; an effect the other way counts as inactive or inconclusive. Unless noted, on the % scale 0 is the no-effect control and ±100 the full control effect.

SMILES | HT1080 IDH1KD tx | uPA surface inh | IL-1B inflam inh | DT40 TDP1 no CPT | DT40 TDP1 CPT | HT1080NT lethal
COC(=O)Nc1nc(-c2ccccc2)c(C(=O)c2ccc(Cl)cc2)s1 | ? | -9.9% | 9.9 | 0.651µM* | 0.581µM* | ?
CC1(C)CC(=O)C=C(c2ccc(CO)cc2)C1=O | 1.9% | · | 2.2 | -15.2% | 0.9% | 1.0%
CCN(CC)S(=O)(=O)c1ccc(NC(=O)Nc2cccc(C(F)(F)F)c2)cc1 | ? | -14.0% | -88.8* | 2.59µM* | 2.59µM* | ?
CC(=O)Nc1cccc(C(=O)N2CCN(S(=O)(=O)c3ccc(C4CCCCC4)cc3)CC2)c1 | -16.3% | ? | 11.1 | 23.1µM* | ? | -27.5%
O=C(NNC(=O)c1ccccc1[N+](=O)[O-])Nc1ccc(Cl)cc1 | 11.4% | 1.4% | -6.7 | -19.5% | 8.9% | 3.5%
COc1ccccc1N1CCN(CCCCOc2c(OC)cccc2OC)CC1 | -22.5% | -2.8% | -21.2 | -20.2% | ? | -12.1%
COc1ccc(-c2ccc3c(c2)O[C@H](CN(C)C(=O)Nc2ccccc2F)[C@@H](C)CN([C@H](C)CO)S3(=O)=O)cc1 | -22.6% | · | 12.5 | 16.4µM* | 23.1µM* | -15.9%
CCCCCCCCOC(=O)/C=C/c1c(C)[nH]c(=O)[nH]c1=O | 2.7% | -0.5% | 6.4 | 7.31µM* | ? | -3.0%
OC[C@@H]1CN(Cc2cccc(C(F)(F)F)c2)C[C@H](n2cnc3c(NCc4ccco4)ncnc32)O1 | -17.5% | · | 9.9 | ? | 18.4µM* | -16.4%
COc1ccc(NC(=O)c2cccc(S(=O)(=O)N3CCCCCC3)c2)cc1 | ? | 0.3% | -11.4 | 14.6µM* | ? | ?
Cc1ccnc(NC(=O)CCC(=O)N(CC(=O)NC(C)(C)C)c2ccc3c(c2)OCO3)c1 | 11.1% | 2.2% | -8.5 | -7.8% | 5.7% | 4.6%
Cc1ccc(-c2nnc3ccccc3c2C(=O)Nc2cccc(C(F)(F)F)c2)cc1 | · | · | · | -7.0% | -7.1% | ·
Oc1ccc(C[C@H]2CN([C@@H](Cc3ccccc3)CN3CCC[C@@H]3CN3C(=S)NC[C@@H]3Cc3ccccc3)C(=S)N2CC2CCCCC2)cc1 | ? | · | ? | 25.9µM* | ? | 23.1µM*
Cc1ccc2nc(C)cc(Cl)c2c1 | 11.7% | 15.9% | 0.0 | 22.6% | 2.2% | 21.0%
CN1CCN(S(=O)(=O)c2cccc(S(=O)(=O)c3ccc(Cl)cc3)c2)CC1 | -15.3% | · | -15.8 | 16.4µM* | ? | -16.4%
COc1cccc(Nc2nc3ccccc3n3nnnc23)c1 | -6.5% | -10.7% | 15.1 | ? | ? | -10.4%
CCOC(=O)C(CC)Sc1ncnc2c1c(-c1ccccc1)cn2-c1ccc(OC)cc1 (stereo not drawn) | · | · | · | 20.6µM* | ? | ·
CC1CCN(c2ccccc2NC(=O)c2ccc([N+](=O)[O-])o2)CC1 | -15.8% | 1.3% | 32.5 | ? | ? | 0.7%
O=C(Nc1ccc(F)cc1)C1CCCN(S(=O)(=O)c2cccc3cccnc23)C1 (stereo not drawn) | -11.1% | -1.4% | -18.3 | ? | ? | -7.4%
CCCCCCCCN1C(=O)[C@H](CC(=O)NCCCOC)C[C@@]2(C(=O)OC)CC(C)(C)CC=C12 | ? | · | -15.1 | 14.6µM* | ? | ?
Cc1ccc(-c2nn(CC(=O)NCc3cc(-c4nn(C)c(=O)c5ccccc45)ccc3C)c(=O)c3ccccc23)cc1 | ? | -1.6% | 38.4 | 13µM* | 14.6µM* | ?
